Assay outcomes: PubChem BioAssay, The Scripps Research Institute Molecular Screening Center
NCOA3 inh: inhibits human SRC3 coactivator | Q9Y6Q9 | hit rate 0.17% among 360,000 | HEK293 GAL4-SRC3 luciferase reporter, luminescence | AID 588352 | inhibition, % at 3.6 µM;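 active means inhibition above a per-campaign cutoff, the mean of all compounds plus 3 SD, cut at about 60% in these data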;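 further: higher means less SRC3-driven luciferase light from the GAL4 reporter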
SRC2 inh: inhibits human steroid receptor coactivator 2; Q15596; HEK293 GAL4-SRC2 luciferase reporter, luminescence; inhibition, % at 9 µM; hit rate 0.17% among 370,000;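 active means inhibition above the mean inhibition of all tested compounds plus 3 SD, set per campaign, cut at about 52% in these data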
SRC1 inh: inhibits human SRC1 coactivator. Q15788. HEK293 GAL4-SRC1 luciferase reporter, luminescence. inhibition, % at 3.6 µM. hit rate 0.12% among 360,000;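 active means inhibition above the campaign mean plus 3 SD, with each screening campaign given its own cutoff, cut at about 60% in these data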
LRH-1 inv ag: suppresses constitutive activity of human LRH-1 | inhibition, % at 3.6 µM | hit rate 0.13% among 360,000 | HEK293T StAR-luciferase reporter, LRH-1 transfected, 24 h | AID 602396 | O00482;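 active means inhibition above the mean inhibition of all tested compounds plus 3 SD, cut at about 73% in these data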
Target sequence (O00482 whole entry, looked up): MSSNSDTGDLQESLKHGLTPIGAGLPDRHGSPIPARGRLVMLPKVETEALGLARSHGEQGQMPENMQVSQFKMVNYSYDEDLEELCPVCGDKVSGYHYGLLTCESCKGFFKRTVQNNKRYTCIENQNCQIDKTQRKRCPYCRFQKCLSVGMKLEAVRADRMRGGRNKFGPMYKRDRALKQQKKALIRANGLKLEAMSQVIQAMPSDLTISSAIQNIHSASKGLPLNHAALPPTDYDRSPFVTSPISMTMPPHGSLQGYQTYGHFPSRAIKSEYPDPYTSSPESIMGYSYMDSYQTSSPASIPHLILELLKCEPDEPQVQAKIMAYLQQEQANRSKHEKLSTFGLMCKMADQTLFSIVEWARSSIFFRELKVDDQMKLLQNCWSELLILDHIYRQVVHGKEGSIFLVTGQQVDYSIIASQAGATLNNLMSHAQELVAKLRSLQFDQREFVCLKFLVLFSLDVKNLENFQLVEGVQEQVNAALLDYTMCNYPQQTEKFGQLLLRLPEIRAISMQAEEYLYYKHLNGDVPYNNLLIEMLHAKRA
COUP-TFII inh: inhibitors of human COUP-TFII (NR2F2). P24468. HEK293T NGFI-A luciferase reporter, luminescence. inhibition, % at 8.6 µM. hit rate 0.7% among 370,000;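 active means inhibition above a per-plate cutoff, mean inhibition of test wells between control levels plus 3 SD, cut at about 38% in these data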;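 further: cells cotransfected with COUP-TFII expression vector driving the NGFI-A reporter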
VP16 Luc counter: VP16 inhibition counter-screen for COUP-TFII. shares compounds with COUP-TFII inh. HEK293 Gal4-VP16 luciferase reporter, luminescence. inhibition, % at 8.5 µM. hit rate 25% among 2,500. AID 687007; in the data active means inhibition above about 13%
COUP-TFII conf: COUP-TFII (NR2F2) inhibition, confirmation assay | shares compounds with COUP-TFII inh | HEK293 NGFI-A luciferase reporter, luminescence | inhibition, % at 8.5 µM | hit rate 45% among 2,500 | AID 687008;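 active means mean inhibition over three repeats above a set limit taken from the earlier primary screen, cut at about 38% in these data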
Hits are given with their value; – = inactive; · = no result shown. Hits are enriched below; roughly 0.84% of the tested compounds scored in any of these assays.

SMILES	NCOA3 inh	SRC2 inh	SRC1 inh	LRH-1 inv ag	COUP-TFII inh	VP16 Luc counter	COUP-TFII conf
O=C(NCC1CCN(Cc2ccc(Cl)cc2)CC1)C1CCCN(c2ncnc3c2nc2n3CCCCC2)C1 (centres undefined)	–	–	–	–	58	–	–
COC(=O)C1CCN(C(=O)c2cc(-c3ccc(Cl)s3)nc3ccccc23)CC1	–	–	–	–	38	–	–
CC(C)(C)c1ccc(CC(=O)N2CCC2(C)C(=O)Nc2cnc3ccccc3c2)cc1 (centres undefined)	–	–	–	–	41.4	–	–
COc1ccc(C2Nc3ccccc3C(=O)N2Cc2ccco2)cc1COc1c(C)cc(NC(C)=O)cc1C (centres undefined)	·	·	·	·	–	·	·
Cc1c(C(=O)N2CCN(Cc3ccc4c(c3)OCO4)CC2)sc2ncnc(N3CCN(c4ccccc4F)CC3)c12	–	–	–	–	46	–	57
O=C(c1ccc(CSc2nc3ccncc3[nH]2)cc1)N1CCCCCC1	–	–	–	–	–	·	·
O=C(Nc1nccs1)C1CCN(S(=O)(=O)c2cccs2)CC1	–	–	–	–	–	·	·
Cc1ccc(Oc2cc([N+](=O)[O-])cc3c2C(=O)Nc2ccccc2O3)cc1	–	–	–	–	38	–	–
Cc1cccc(NC(=O)CSc2nc3c([nH]c4ccccc43)c(=O)n2C)c1	–	–	–	–	–	·	·
CC(=O)N1c2ccc(S(=O)(=O)NCC3CCC(C(=O)Nc4cccc(C)n4)CC3)cc2CC1C (centres undefined)	–	–	–	–	56	–	–
O=C(NCCc1c[nH]c2ccccc12)OCc1cn(-c2cccc(Cl)c2)nn1	·	–	·	·	–	·	·
COc1cc(C(=O)NCc2cccnc2)ccc1OCC(=O)Nc1cccc(C(F)(F)F)c1	–	–	–	–	–	·	·
COc1ccc(CNc2nn3c(-c4cccc(C(=O)N(C)C)c4)cnc3s2)cc1	–	–	–	–	–	·	·
CC(=O)N[C@@H](C)c1nc2ccccc2n1CCCN1CCN(c2nc(-c3ccc(C)cc3)cs2)CC1	–	–	–	–	62	–	48
CCS(=O)(=O)c1ncc(Cl)c(C(=O)Nc2ccc(S(=O)(=O)N3CCC(C)CC3)cc2)n1	–	–	–	–	48.3	76.3	62.9
CC(=O)Nc1sc2c(c1-c1nc(-c3ccccc3)cs1)CCN(C(C)C)C2	·	·	·	·	–	·	·
NC(=Nc1nc(-c2ccccn2)cc2ccccc12)c1ccccn1	81	–	71	–	42	–	–
CC(C)C[C@@H]1NC(=O)[C@H](Cc2ccccc2)N(C)C(=O)[C@H](C)NC(=O)c2ccccc2NC(=O)[C@H](Cc2ccc(O)cc2)N(C)C1=O	–	–	–	–	–	·	·
COC(=O)c1ccc(-c2nc3cc(N)ccc3o2)cc1	–	–	–	–	41	22	–
COc1ccc(C(=O)Nc2ccc(N3CCCCCC3)cc2)cc1S(=O)(=O)N1CCOCC1	–	–	–	–	49	–	–
COc1ccc(NC(=O)C2Cc3c(-c4cccc(F)c4)ccnc3O2)cc1OC (centres undefined)	–	–	–	–	51.6	–	–
COc1ccc(Cl)cc1C(=O)CSc1nnnn1C1CCCC1	–	–	–	–	–	·	·
CN(C)c1cc(O)c(C(=S)Nc2ccccc2)c(N(C)C)c1	–	–	–	–	–	·	·
CC(C)(C)c1ccc2c(c1)OC(C(=O)N/N=C/c1ccc[nH]1)CO2 (centres undefined)	·	·	·	·	47	–	40
Cc1nc2sc(C(=O)NCc3nccs3)c(N)c2c(C)c1Cl	·	–	·	·	–	·	·
SMILES	NCOA3 inh	SRC2 inh	SRC1 inh	LRH-1 inv ag	COUP-TFII inh	VP16 Luc counter	COUP-TFII conf
CC1CCCCN1S(=O)(=O)c1cccc2cccnc12 (centres undefined)	–	–	–	–	–	·	·
COc1ccc(C(=O)Nc2nc3ccccc3[nH]2)cc1	–	–	–	–	–	·	·
CCc1ccc(-c2nnn(CCC(=O)OC)n2)cc1	–	76	–	–	57	60	50
CCN(Cc1ccccc1)C(=O)C1CCCN(c2ncccn2)C1 (centres undefined)	·	–	·	·	–	·	·
CCOC(=O)c1ccc(NC(=O)c2cccc(S(=O)(=O)N3CCOCC3)c2)cc1	–	–	–	–	38	–	–
COc1ccc(C(=O)Nc2cc(C)on2)c(OC)c1	–	–	–	–	–	·	·
CCOc1ccc(-c2cc(CCCC(=O)NCc3ccco3)no2)cc1	–	60	–	–	43	–	–
COc1ccc(CN(C)C(=O)c2ccc(OCC(=O)Nc3cccc(C(F)(F)F)c3)c(OC)c2)cc1	–	–	–	–	64	–	48
CCC[C@H]1[C@@H](N(C)CC2CCCCC2)CC[C@@]23CCCN2C(=O)CCC[C@@H]13	·	·	·	·	–	·	·
O=C(OC12CCCN(C1)/C(=C/c1cccc(Cl)c1)C2)C1CCCCC1 (centres undefined)	·	–	·	·	–	·	·
COC(=O)[C@H](C(C)C)N1CCc2nnn(Cc3ccccc3)c2-c2cc(F)ccc2S1(=O)=O	·	–	·	·	–	·	·
S=C(NCC1(c2ccccc2)CCCC1)Nc1ccccc1	–	–	–	–	42	–	–
CN(C(=O)c1cn(C)c2ccccc12)c1ccc(Oc2cccnc2)cc1	·	–	·	·	47	–	–
NNc1ncnc2scc(-c3ccc(Cl)cc3)c12	–	–	–	–	–	·	·
CCOc1ccc(CCNC(=O)c2ccc3[nH]ccc3c2)cc1OCC	·	·	·	·	41	–	–
NCCc1nnc(SCc2c(Cl)cccc2Cl)o1	–	–	–	–	–	·	·
O=C(CCn1nnc2ccccc21)N1CCN(c2cccc(C(F)(F)F)c2)CC1	·	–	·	·	–	·	·
COc1ccc(N2CCN(C(=O)CCCCCn3c(=S)[nH]c4ccc(N5CCOCC5)cc4c3=O)CC2)cc1	–	–	–	–	42	–	–
O=C(NCc1c(F)cccc1F)C1CCCN(c2ncccn2)C1 (centres undefined)	·	–	·	·	–	·	·
CCCOc1ccc(Br)cc1CSC(=N)N	–	–	–	–	54.2	15.4	49.3
O=C(Nc1cccc(S(=O)(=O)NC2=NCCC2)c1)c1ccccc1	–	–	–	–	–	·	·
O=C(NCc1ccccc1)[C@H]1CCCN1C(=O)[C@H]1CCCN1C(=O)c1ccc(F)cc1F	·	–	·	·	–	·	·
CCOC(=O)[C@@]12CCCC3=C1N(CCC3)C(=O)[C@H]2CC(=O)N1CCSCC1	·	–	·	·	–	·	·
CCOc1ccc(S(=O)(=O)NCc2ccncc2)cc1NC(=O)c1ccccc1	–	–	–	–	59	–	54
Cc1cc(C(=O)COC(=O)c2cccnc2Cl)c(C)n1CC1CCCO1 (centres undefined)	–	–	–	–	63	–	56
